Hits are enriched below; roughly 4.4% of the tested compounds scored in any of these assays.
D1 antagonist: blocks dopamine activation of the human D1 receptor; P21728; HEK293 TREx D1 cells, calcium flux, dopamine EC80; hits give low values; activity change, negative = inhibition, % at 10 µM; 3.2% of 360,000 active; AID 504652; in the data active = activity change below about -30%; also: % is scaled to controls: 0 for no effect and ±100 for the full control effect
Target sequence (P21728 whole entry, looked up): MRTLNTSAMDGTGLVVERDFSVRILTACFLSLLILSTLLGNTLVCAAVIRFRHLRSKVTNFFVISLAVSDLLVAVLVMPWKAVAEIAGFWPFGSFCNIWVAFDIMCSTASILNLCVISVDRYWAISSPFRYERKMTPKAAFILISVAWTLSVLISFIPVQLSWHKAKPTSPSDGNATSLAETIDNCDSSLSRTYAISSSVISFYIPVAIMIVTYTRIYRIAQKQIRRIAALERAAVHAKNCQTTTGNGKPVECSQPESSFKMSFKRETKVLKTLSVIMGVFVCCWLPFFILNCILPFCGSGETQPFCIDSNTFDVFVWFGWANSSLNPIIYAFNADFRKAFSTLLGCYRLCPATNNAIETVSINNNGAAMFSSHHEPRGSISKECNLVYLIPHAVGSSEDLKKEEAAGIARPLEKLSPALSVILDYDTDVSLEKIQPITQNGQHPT
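Tetracycline-induced HEK293 T-REx cells with force-coupled D1 receptor were loaded with a no-wash calcium dye. Compound was added after a 10 s baseline and read kinetically for 180 s; EC80 dopamine was then added and calcium flux followed another 180 s.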
USP1-UAF1 inh: USP1/UAF1 (human) deubiquitinase inhibition. O94782. recombinant USP1/UAF1, Ub-Rhodamine cleavage fluorescence. Potency, µM (highest dose often 57.1 µM), for the others: at the highest dose activity change, negative = inhibition, usual class: inhibitors. 0.23% of 390,000 active; active = well fitted inhibition curve with a large enough effect; inconclusive = small, poorly fitted or top-dose-only effect; inactive = no such curve, though single readings can be large or run the other way; also: potency is read from the fitted curve at half-maximal effect; % is scaled to controls: 0 for no effect and ±100 for the full control effect; nearly all actives have a fitted effect of over 60% in size
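In this screen, compounds sit with the deubiquitinase complex (1nM) for 15 min at room temperature before Ub-Rho is added at 150nM final. Fluorescence rise is then followed for 6 reads every 60 seconds.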
TRHR PAM: TRH receptor (human) allosteric enhancement. 0.66% of 360,000 active. TRHR cells, fluo-8 calcium fluorescence, EC20 TRH enhancement. enhancement, % at 2 µM. P34981; in the data active = enhancement above about 30%; also: 0% is about no effect
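Enhancer read-out: after compound pinning and an initial kinetic agonist-mode read, an EC20 of TRH (10 nM final) was injected and fluo-8 calcium signal (Ex 480/Em 530) followed at 1 s/cycle for 100 cycles in TRHR-expressing cells.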
D1 potentiator: potentiators of human D1 dopamine receptor; potentiation, % at 10 µM; HEK293 TREx D1 cells, calcium flux, dopamine EC20 potentiation; AID 504651; 0.036% of 360,000 active; P21728; in the data active = potentiation above about 30%; also: 0% is about no effect
D1 ag: agonists of human D1 dopamine receptor | HEK293 T-REx D1 cells, calcium flux, agonist mode | activation, % at 2 µM | 1% of 360,000 active | AID 504660; also: 0% is about no effect
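Agonism was scored from calcium flux recorded over 180 s (1 read/s) after pintool compound addition, following a 10-cycle baseline. Cells were inducible force-coupled HEK293 TREx D1, plated overnight at 30 C and loaded with no-wash calcium dye.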
TRHR agonist: activates the human TRH receptor; P34981; TRHR cells, calcium flux fluo-8, FDSS agonist mode; activation, % at 2 µM; 0.18% of 360,000 active; AID 493084; also: 0% is about no effect
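Read-out: compound-evoked intracellular calcium rise in TRHR cells, fluo-8 dye, kinetic FDSS fluorescence at 1 s/cycle following a 10-cycle baseline. Cells cultured overnight before dye loading (30 min–1.5 h, RT).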
Starred values were filed as active, the others as inactive; ? = inconclusive; / = not tested or not shown. Rule as the data show it, unless noted: active = activation above about 30%; inactive = the rest.

SMILES	D1 antagonist	USP1-UAF1 inh	TRHR PAM	D1 potentiator	D1 ag	TRHR agonist
COc1ccc(CC(=O)NCC(c2ccc(Cl)cc2)N2CCOCC2)cc1 (configuration not stated)	-43*	-33%	-2	-1	-3	0
COc1cccc(Nc2sc(C(=O)c3ccc(F)cc3)c(N)c2C(=O)NCc2ccc(C)cc2)c1	-3	6%	7	-5	17	0
CCOC(=O)Cn1c(S(=O)(=O)Cc2cccc(F)c2)nc(-c2ccccc2)c1-c1ccccc1	-38*	-20%	1	-5	17	0
CC(=O)c1cccc(OCC(O)CNCCc2ccc(Cl)cc2)c1 (configuration not stated)	-6	-12%	2	-1	26	1
S=C(Nc1ccccc1)N1N=CCC1c1ccccc1 (configuration not stated)	/	1%	12	-4	2	0
COc1ccc(NS(=O)(=O)c2cccc(C(=O)OCC(=O)N3CCN(c4ccc(OC)cc4)CC3)c2)cc1	-69*	-15%	13	4	7	0
COc1ccccc1CNC(=O)C(C)n1c(=O)cc(C(F)(F)F)c2c(C)nn(C)c21 (configuration not stated)	8	-23%	1	-6	2	-1
Cc1ccc(Cn2ccsc2=NC(=O)COC(=O)C(C)C)cc1	-48*	-21%	1	-1	0	1
COC(=O)c1ccccc1NC(=O)C1=C(C)C(=O)OC12CCCCCC2	11	-17%	8	5	2	-1
COc1ccccc1N1CCN(S(=O)(=O)c2cc(C(=O)Nc3ccc(Oc4ccccc4)cc3)ccc2F)CC1	-6	?	-2	-2	-1	0
CN(c1ccc(C(=O)Nc2ccccc2C(=O)N2CCCC2)cc1)S(C)(=O)=O	-31*	-14%	16	-7	1	0
COc1ccc(Cl)cc1NC(=S)NCc1ccccn1	10	-5%	31*	-5	2	0
Cc1noc(C)c1C(=O)Nc1nc(-c2ccccc2Cl)cs1	-25	-22%	9	-5	2	0
O=C(NCCc1c[nH]c2ccccc12)C(=O)NCC1OCCCN1S(=O)(=O)c1ccccc1 (configuration not stated)	-20	-21%	-1	1	3	0
Cc1cc(C)c2nc3sc(C(=O)N4CCOCC4)c(N)c3cc2c1	0	-27%	2	5	38*	19
Cc1onc(-c2c(F)cccc2Cl)c1C(=O)c1ccccc1	-2	-18%	-6	-2	1	0
CC(=Nc1ccccc1O)c1sc2ccccc2c1O	-25	?	6	-4	48*	16
Cc1csc2nc(CNS(=O)(=O)c3ccc4c(c3)OCCO4)cn12	-2	-10%	1	-6	6	0
Cc1ccc(NC(=O)Cn2cc3c(n2)CCCCC3)cc1	6	8%	-4	2	40*	-2
CCCCCc1c2c(cc(O)c1C(=O)O)OC(=O)c1c(cc(OC)cc1C(=O)CCCC)O2	-31*	?	-3	-1	11	0
CC1(C)CC(=O)C2=C(C1)Nc1ccccc1S2	-16	?	-3	-5	2	0
CC(NC(=O)Nc1cccnc1)(C(F)(F)F)C(F)(F)F	10	-20%	0	-5	2	0
COc1ccc(/C=N/NC(=O)c2ccc(-n3cnnn3)cc2)cc1	-65*	-19%	11	12	1	0
CC(C)n1cc(/C=C2/NC(=O)N(c3cccc(Cl)c3)C2=O)c2ccccc21	-53*	-16%	-3	-10	0	1
Cc1ccc(-n2nc(C)c3nc(CCC(=O)Nc4cccc(F)c4)c(=O)n(C)c32)cc1	-1	-4%	-2	0	1	0
Cc1ccccc1OCC(=O)OCC(=O)NCc1ccc2c(c1)OCO2	/	-9%	/	/	/	/

From PubChem
